Screening data deposited in PubChem by National Center for Advancing Translational Sciences (NCATS).
TCR act: activators of T cell receptors | primary human leukocytes, anti-CD3, IL-2 HTRF, 48 h | Potency, µM (highest dose often 9.22 µM), hits mostly activators | 330,000 tested, under 10 active | AID 504894
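Readout: HTRF IL-2, Eu-cryptate/d2 antibody pair, 320nm excitation, 665nm emission. Stimulus: a-CD3 beads, no co-stimulation. Cells: primary human leukocytes. Exposure: 48 hr with compound.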
Mito fusion yeast: blocks mitochondrial division or promotes mitochondrial fusion; S. cerevisiae fusion-defective mutant growth rescue, CellTiterGlo 48 h; AID 485298; 320,000 compounds, 0.23% hits; Potency, µM (top dose mostly 46.1 µM), hits mostly activators; further: nearly all actives have a fitted effect of over 45% in size
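Yeast fusion mutant, YPEG (non-fermentable carbon), compound, 48 h at 37C non-permissive; CellTiterGlo added, 10 min RT, luminescence read. Rescued growth = division inhibition.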
ClpP mod: qHTS Assay for Activators of ClpP; ATP-dependent Clp protease proteolytic subunit (Bacillus subtilis (strain 168)), P80244; purified B. subtilis ClpP, FRET peptide cleavage, 20 min; Potency, µM (doses to about 57.5 µM); 340,000 compounds, 1.9% hits; AID 651965, 2013; active means well fitted falling curve with a large enough effect; inconclusive means small, poorly fitted or top-dose-only effect; inactive means no such curve, though single readings can be large or run the other way; further: the source files actives as falling curves though it sought activators and does not explain the sign; nearly all actives have a fitted effect of over 65% in size
Target sequence (P80244 whole entry, looked up): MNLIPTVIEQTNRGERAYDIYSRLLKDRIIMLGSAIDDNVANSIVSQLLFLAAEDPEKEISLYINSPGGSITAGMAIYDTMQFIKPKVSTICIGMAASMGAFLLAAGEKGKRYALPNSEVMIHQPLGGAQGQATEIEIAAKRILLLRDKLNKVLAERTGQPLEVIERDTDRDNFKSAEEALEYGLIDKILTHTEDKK
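Purified B. subtilis ClpP, 10 microg/mL final in Tris/HCl pH8 with KCl, BSA, glycerol and Tween-20, cleaved an Abz/nitrotyrosine-quenched decapeptide. Fluorescence (ex 320, em 430) was read at 0 and 20 min at room temperature. Delta was normalized to 5.8 microM ADEP and DMSO/no-enzyme controls.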
MBNL1-CUG inh: MBNL1-poly(CUG) RNA binding inhibition. TR-FRET MBNL1-His/biotin-(CUG)12 binding, 665/545 ratio. Potency, µM (titrated, usually from 57.5 µM), usual class: inhibitors. 280,000 compounds, 0.036% hits. Q9NR56; active means well fitted inhibition curve with a large enough effect in the signal ratio, with a control signal flat, not every such curve was filed as active; inconclusive means small, poorly fitted or top-dose-only effect, or effect the other way, or a change in a side signal; inactive means no such curve, though single readings can be large or run the other way; the % refers to the signal ratio
Target sequence (Q9NR56 whole entry, looked up): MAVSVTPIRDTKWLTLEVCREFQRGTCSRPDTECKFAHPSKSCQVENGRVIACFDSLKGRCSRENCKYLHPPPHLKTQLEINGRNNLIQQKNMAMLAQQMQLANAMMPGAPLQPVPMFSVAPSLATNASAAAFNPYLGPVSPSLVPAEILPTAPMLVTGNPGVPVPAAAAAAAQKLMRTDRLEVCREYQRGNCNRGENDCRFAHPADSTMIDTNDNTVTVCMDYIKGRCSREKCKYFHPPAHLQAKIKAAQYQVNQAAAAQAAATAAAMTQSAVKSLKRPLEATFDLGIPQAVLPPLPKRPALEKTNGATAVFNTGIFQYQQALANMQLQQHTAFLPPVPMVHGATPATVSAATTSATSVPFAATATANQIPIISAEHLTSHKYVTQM
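His-tagged MBNL1 binding to biotinylated (CUG)12 RNA was measured by TR-FRET using terbium anti-His antibody (0.055 ng/ul final) and streptavidin-XL665 (5 nM final). Compounds were titrated 92 nM to 58 uM; 60 min at room temperature.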
Glioma ERSR ind: inducers of ER stress response in human glioma cells | U87-MG GRP78 promoter luciferase reporter, 16 h | Potency, µM, hits mostly activators | 420,000 compounds, 0.02% hits | AID 602332; further: series mostly up to about 76 µM; nearly all actives have a fitted effect of over 35% in size
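Stably transfected U87-MG human glioma cells carrying a GRP78-based luminescent sensor were seeded at 1000 cells/well, pin-dosed with compounds and incubated 16 h. Luciferase reagent was then added, and end-point luminescence was read after 10 min at room temperature.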
A-T KAP1 phos: potential ataxia-telangiectasia treatment | F2112 A-T fibroblasts, KAP-1 phosphorylation AlphaLISA; neocarzinostatin DNA damage 30 min before lysis | Potency, µM (titrated, usually from 57.5 µM), most hits filed as activators | 320,000 compounds, 0.19% hits | AID 485349; further: nearly all actives have a fitted effect of over 45% in size
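ATM-like activity read as KAP-1 phosphorylation via AlphaLISA donor/acceptor antibody pairs after lysis and 6 hr at 25C. Cells were ATM-null patient fibroblasts (F2112, hTERT), dosed 60 min, then exposed to the DSB inducer NCS for 30 min.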
Of the large screens only hits and unclear results are named; the others gave an inactive call. Hits are enriched below; roughly 1.8% of the tested compounds scored in any of these assays. Unless noted, the call rests on the fitted dose curve; in most records, active means well fitted curve in the direction sought with a large enough effect; inconclusive means small, poorly fitted or top-dose-only effect, or another doubt; inactive means no such curve, though single readings can be large; an effect the other way counts as inactive or inconclusive.

O=C(NCC(Cl)c1ccc2ccccc2c1)c1c(F)cccc1F (configuration not stated)	A-T KAP1 phos 20µM
Cn1cccc1C(=O)NC(=O)COC(=O)CC12CC3CC(CC(C3)C1)C2	none
Cc1cnc(-n2ncc(C(=O)NCC(C)(C)N3CCOCC3)c2C)nc1-c1cccs1	none (no result: TCR act, Mito fusion yeast, ClpP mod, MBNL1-CUG inh, A-T KAP1 phos)
O=C1NC(=Nc2ccc(F)cc2)CS1	none (no result: ClpP mod)
CC[C@H](C)[C@H](NC(=O)[C@H](CC(C)C)NC(=O)[C@@H](N)CO)C(=O)NCC(=O)N[C@@H](CCCCN)C(=O)N[C@H](C(=O)O)C(C)C	none (no result: TCR act, Mito fusion yeast, ClpP mod, MBNL1-CUG inh, A-T KAP1 phos)
CCOc1ccc(NS(=O)(=O)c2ccc(NC(=S)NC(=O)CC(C)C)cc2)cc1	Mito fusion yeast inconclusive
COc1ccc(CCNC(=O)CC(=O)N/N=C/c2ccc(C(=O)O)cc2)cc1OC	ClpP mod 14.1µM
CC(C)(O)C#Cc1ccc(C(=O)NCCN2Cc3ccccc3OC(c3ccccc3F)C2)o1 (configuration not stated)	none (no result: TCR act, Mito fusion yeast, ClpP mod, MBNL1-CUG inh, A-T KAP1 phos)
O=C(Cc1ccccc1)Nc1nnc(-c2cccs2)s1	ClpP mod 20µM
O=C(NCCc1ccccc1)c1cc(-c2ccccc2)nc2n[nH]c(-c3ccccc3)c12	ClpP mod 28.2µM (no result: TCR act, Mito fusion yeast, MBNL1-CUG inh, A-T KAP1 phos)
Cc1c(O)ccc2cc(S(=O)(=O)c3ccccc3)c(=O)oc12	A-T KAP1 phos 12.6µM (no result: ClpP mod)
Cn1cccc1C(=O)NC(=O)COC(=O)CC12CC3CC(CC(Br)(C3)C1)C2	ClpP mod 28.2µM
CCOC(=O)c1sc2nc(N3CCOCC3)c3c(c2c1N)CCN(Cc1ccccc1)C3	ClpP mod 25.1µM
COc1ccc(-n2cc(-c3ccc4c(c3)OCO4)n(CC(=O)Nc3cc(Cl)ccc3C)c2=O)cc1	none (no result: TCR act, Mito fusion yeast, MBNL1-CUG inh, A-T KAP1 phos)
CC(=O)SC1CC2=CC(=O)CC[C@]2(C)C2CC[C@@]3(C)C(CC[C@@]34CCC(=O)O4)C12 (some centres not stated)	Mito fusion yeast inconclusive (no result: TCR act, ClpP mod, MBNL1-CUG inh, A-T KAP1 phos)
Cc1c(C(=O)NCc2ccco2)cnn1-c1ncc2c(n1)-c1ccccc1CC2	none (no result: TCR act, Mito fusion yeast, ClpP mod, MBNL1-CUG inh, A-T KAP1 phos)
C=CCn1c(SCC(=O)NCc2ccco2)nnc1-c1cccc(N(C)C)c1	none (no result: TCR act, Mito fusion yeast, MBNL1-CUG inh, A-T KAP1 phos)
COc1ccc(NC(=O)N2CCN(C(=O)C(Cc3ccc(F)cc3)NC(C)=O)CC2)cc1 (configuration not stated)	ClpP mod 31.6µM (no result: TCR act)
COc1cc(NC(=O)c2cc(Cl)ccc2Cl)ccc1-c1cc2ccccc2oc1=O	ClpP mod 28.2µM (no result: TCR act)
Cc1nn(-c2ccccc2)c(C)c1CC(=O)NCC1Cc2cc(F)cc(-c3cccnc3)c2O1 (configuration not stated)	none (no result: TCR act, Mito fusion yeast, ClpP mod, MBNL1-CUG inh, A-T KAP1 phos)
N#CC(=C(/N)Sc1ccccc1N)/C(C#N)=C(/N)Sc1ccccc1N	none (no result: TCR act, Mito fusion yeast, ClpP mod, MBNL1-CUG inh, A-T KAP1 phos)
Cc1ccc(NC(=O)Cn2c(-c3ccc4c(c3)OCO4)cn(-c3ccccc3)c2=O)cc1C	ClpP mod 28.2µM (no result: TCR act, Mito fusion yeast, MBNL1-CUG inh, A-T KAP1 phos)
Cc1ccc(C(=O)Nc2cccc(-c3nc(CNC(=O)c4ccc(F)cc4Cl)c(C)o3)c2)s1	none (no result: TCR act, Mito fusion yeast, ClpP mod, MBNL1-CUG inh, A-T KAP1 phos)
Cc1ccc(O)c(C(=O)c2cnn(C(=O)COc3ccc(Cl)cc3)c2)c1	ClpP mod 15.8µM
Cc1cnc(-n2ncc(C(=O)N(C)Cc3cccc4ncccc34)c2C(C)C)nc1-c1ccc(F)cc1	none (no result: TCR act, Mito fusion yeast, ClpP mod, MBNL1-CUG inh, A-T KAP1 phos)
CC(=O)NC(Cc1ccc(F)cc1)C(=O)NC1CCN(C(=O)Nc2ccc(F)cc2)CC1 (configuration not stated)	none (no result: ClpP mod)
CC1=C(C(=O)OC2CCCCC2)C(c2ccco2)C2=C(CC(C)(C)CC2=O)N1 (configuration not stated)	ClpP mod 31.6µM
CN1CCC(OC(=O)COc2ccc(Br)cc2)CC1	none (no result: ClpP mod)
COc1cc(NC(=O)c2cccnc2)ccc1-c1cc2ccccc2oc1=O	MBNL1-CUG inh inconclusive (no result: TCR act, ClpP mod, Glioma ERSR ind)
O=C(NCCCNC(=O)c1c(F)cccc1F)c1c(F)cccc1F	none
